# Several values for one entry are separate records, joined by “and”; a condition that tells them apart may be missing. Identical values can stand only once. Among all 5,500 compounds or so, about 2,000 (36%) were called active. Inconclusive results (about 18%) are left out. Rule as the data show it: active = normalized growth mostly below about 0.91 (no sharp cut-off); inconclusive = no clear call, values can overlap the other calls; inactive = mostly above about 0.92. This is one part of the list.
# Assay: chemical genetic growth profiling, strain panel (AID 1159580);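 also: tested at 20 µM; growth read once vehicle control cultures reached saturation at 30 °C; 1 = growth at the plate median or of vehicle wells; lower values mean less growth of the strain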
# Settings: S. cerevisiae deletion strains, growth OD
smiles,measurement,setting,value
O=C1OC(=O)C2C3CCC(O3)C12 (stereo not given),normalized growth,"locus YAL013W, strain DEP1, stronger effect = lower value",1.03 (inactive)
same,normalized growth,"locus YAL021C, strain ccr4, stronger effect = lower value",1.02 (inactive)
same,normalized growth,"locus YAL026C, strain drs2, stronger effect = lower value",1.02 (inactive)
same,normalized growth,"locus YAL030W, strain snc1, stronger effect = lower value",1.03 (inactive)
same,normalized growth,"locus YAL040C, strain CLN3, stronger effect = lower value",1 (inactive)
same,normalized growth,"locus YBL061C, strain skt5, stronger effect = lower value",1.01 (inactive)
same,normalized growth,"locus YBR009C, strain hhf1, stronger effect = lower value",1 (inactive)
same,normalized growth,"locus YBR021W, strain FUR4, stronger effect = lower value",0.947 (inactive)
same,normalized growth,"locus YBR023C, strain chs3, stronger effect = lower value",1.02 (inactive)
same,normalized growth,"locus YBR171W, strain sec66, stronger effect = lower value",1.02 (inactive)
same,normalized growth,"locus YBR229C, strain ROT2, stronger effect = lower value",1 (inactive)
same,normalized growth,"locus YBR231C, strain swc5, stronger effect = lower value",1 (inactive)
same,normalized growth,"locus YBR279W, strain paf1, stronger effect = lower value",1 (inactive)
same,normalized growth,"locus YCL011C, strain gbp2, stronger effect = lower value",1.01 (inactive)
same,normalized growth,"locus YCL016C, strain dcc1, stronger effect = lower value",1.03 (inactive)
same,normalized growth,"locus YCL029C, strain bik1, stronger effect = lower value",0.966 (inactive)
same,normalized growth,"locus YCL061C, strain MRC1 (second series), stronger effect = lower value",1 (inactive)
same,normalized growth,"locus YCL069W, strain vba3, stronger effect = lower value",0.994 (inactive)
same,normalized growth,"locus YCR088W, strain abp1, stronger effect = lower value",1.01 (inactive)
same,normalized growth,"locus YDL005C, strain med2, stronger effect = lower value",1.01 (inactive)
same,normalized growth,"locus YDL035C, strain GPR1, stronger effect = lower value",1.01 (inactive)
same,normalized growth,"locus YDL040C, strain nat1, stronger effect = lower value",1 (inactive)
same,normalized growth,"locus YDL074C, strain BRE1, stronger effect = lower value",1.01 (inactive)
same,normalized growth,"locus YDL101C, strain DUN1, stronger effect = lower value",1.01 (inactive)
same,normalized growth,"locus YDL134C, strain PPH21, stronger effect = lower value",1.02 (inactive)
same,normalized growth,"locus YDL185W, strain tfp1, stronger effect = lower value",0.937 (inactive)
same,normalized growth,"locus YDL192W, strain arf1, stronger effect = lower value",0.977 (inactive)
same,normalized growth,"locus YDR001C, strain nth1, stronger effect = lower value",1 (inactive)
same,normalized growth,"locus YDR069C, strain doa4, stronger effect = lower value",1.01 (inactive)
same,normalized growth,"locus YDR101C, strain arx1, stronger effect = lower value",0.982 (inactive)
same,normalized growth,"locus YDR137W, strain rgp1, stronger effect = lower value",1.06 (inactive)
same,normalized growth,"locus YDR150W, strain NUM1, stronger effect = lower value",1.03 (inactive) and 1 (inactive)
same,normalized growth,"locus YDR159W, strain sac3, stronger effect = lower value",0.98 (inactive)
same,normalized growth,"locus YDR162C, strain NBP2, stronger effect = lower value",0.987 (inactive)
same,normalized growth,"locus YDR195W, strain ref2",0.975 (inactive)
same,normalized growth,"locus YDR297W, strain sur2, stronger effect = lower value",0.998 (inactive)
same,normalized growth,"locus YDR318W, strain mcm21, stronger effect = lower value",0.981 (inactive)
same,normalized growth,"locus YDR334W, strain swr1, stronger effect = lower value",0.992 (inactive)
same,normalized growth,"locus YDR335W, strain msn5, stronger effect = lower value",1.02 (inactive)
same,normalized growth,"locus YDR363W, strain ESC2, stronger effect = lower value",1.03 (inactive)
same,normalized growth,"locus YDR388W, stronger effect = lower value",0.956 (inactive)
same,normalized growth,"locus YDR392W, strain spt3, stronger effect = lower value",1.09 (inactive)
same,normalized growth,"locus YDR502C, strain sam2, stronger effect = lower value",0.966 (inactive)
same,normalized growth,"locus YEL003W, strain gim4, stronger effect = lower value",1.01 (inactive)
same,normalized growth,"locus YEL037C, strain rad23, stronger effect = lower value",1.02 (inactive)
same,normalized growth,"locus YEL061C, strain CIN8 (second series), stronger effect = lower value",1 (inactive)
same,normalized growth,"locus YEL061C, strain CIN8, stronger effect = lower value",1.02 (inactive)
same,normalized growth,"locus YER002W, strain NOP16, stronger effect = lower value",1.02 (inactive)
same,normalized growth,"locus YER015W, strain faa2, stronger effect = lower value",1.01 (inactive)
same,normalized growth,"locus YER016W, strain bim1, stronger effect = lower value",1.01 (inactive)
same,normalized growth,"locus YER110C, stronger effect = lower value",0.97 (inactive)
same,normalized growth,"locus YER111C, strain swi4, stronger effect = lower value",1.02 (inactive)
same,normalized growth,"locus YER155C, strain BEM2 (second series), stronger effect = lower value",1.02 (inactive)
same,normalized growth,"locus YER155C, strain BEM2, stronger effect = lower value",1.02 (inactive)
same,normalized growth,"locus YER167W, strain BCK2, stronger effect = lower value",1 (inactive)
same,normalized growth,"locus YFR010W, strain ubp6, stronger effect = lower value",0.967 (inactive)
same,normalized growth,"locus YGL078C, strain dbp3, stronger effect = lower value",0.98 (inactive)
same,normalized growth,"locus YGL086W, strain mad1, stronger effect = lower value",0.995 (inactive)
same,normalized growth,"locus YGL167C, strain pmr1, stronger effect = lower value",1.01 (inactive)
same,normalized growth,"locus YGL173C, strain kem1, stronger effect = lower value",1 (inactive)
same,normalized growth,"locus YGL227W, strain vid30, stronger effect = lower value",0.996 (inactive)
same,normalized growth,"locus YGL240W, strain doc1, stronger effect = lower value",0.981 (inactive)
same,normalized growth,"locus YGL248W, strain PDE1, stronger effect = lower value",1.01 (inactive)
same,normalized growth,"locus YGL253W, strain hxk2, stronger effect = lower value",1.03 (inactive)
same,normalized growth,"locus YGR078C, strain PAC10, stronger effect = lower value",1.03 (inactive)
same,normalized growth,"locus YGR135W, strain pre9, stronger effect = lower value",0.967 (inactive)
same,normalized growth,"locus YGR229C, strain SMI1, stronger effect = lower value",1.02 (inactive)
same,normalized growth,"locus YGR252W, strain gcn5, stronger effect = lower value",0.982 (inactive)
same,normalized growth,"locus YHR013C, strain ard1, stronger effect = lower value",1.05 (inactive)
same,normalized growth,"locus YHR027C, strain rpn1, stronger effect = lower value",1.04 (inactive)
same,normalized growth,"locus YHR030C, strain SLT2, stronger effect = lower value",1.01 (inactive) and 0.877 (inactive)
same,normalized growth,"locus YHR079C, strain IRE1 (second series), stronger effect = lower value",0.98 (inactive)
same,normalized growth,"locus YHR079C, strain IRE1, stronger effect = lower value",0.919 (inactive)
same,normalized growth,"locus YHR094C, strain hxt1, stronger effect = lower value",0.98 (inactive)
same,normalized growth,"locus YHR129C, strain ARP1, stronger effect = lower value",1.03 (inactive)
same,normalized growth,"locus YHR142W, strain chs7, stronger effect = lower value",1.04 (inactive)
same,normalized growth,"locus YHR200W, strain rpn10, stronger effect = lower value",0.977 (inactive)
same,normalized growth,"locus YIL066C, strain RNR3, stronger effect = lower value",1.02 (inactive)
same,normalized growth,"locus YIL073C, strain SPO22, stronger effect = lower value",1.02 (inactive)
same,normalized growth,"locus YIL125W, strain kgd1, stronger effect = lower value",0.973 (inactive)
same,normalized growth,"locus YIR030C, strain dcg1, stronger effect = lower value",0.985 (inactive)
same,normalized growth,"locus YJL092W, strain hpr5, stronger effect = lower value",1.01 (inactive)
same,normalized growth,"locus YJL095W, strain BCK1 (second series), stronger effect = lower value",1.01 (inactive)
same,normalized growth,"locus YJL095W, strain BCK1, stronger effect = lower value",1 (inactive) and 0.875 (active)
same,normalized growth,"locus YJL115W, strain asf1, stronger effect = lower value",1 (inactive)
same,normalized growth,"locus YJL129C, strain trk1, stronger effect = lower value",1.03 (inactive)
same,normalized growth,"locus YJL134W, strain LCB3, stronger effect = lower value",1.01 (inactive)
same,normalized growth,"locus YJL154C, strain vps35, stronger effect = lower value",0.999 (inactive)
same,normalized growth,"locus YJL164C, strain tpk1, stronger effect = lower value",1 (inactive)
same,normalized growth,"locus YJL166W, strain qcr8, stronger effect = lower value",0.99 (inactive)
same,normalized growth,"locus YJL168C, strain set2, stronger effect = lower value",0.984 (inactive)
same,normalized growth,"locus YJL187C, strain SWE1 (second series), stronger effect = lower value",1.01 (inactive)
same,normalized growth,"locus YJR043C, strain POL32, stronger effect = lower value",1 (inactive)
same,normalized growth,"locus YJR066W, strain TOR1, stronger effect = lower value",0.872 (inactive)
same,normalized growth,"locus YJR075W, strain HOC1, stronger effect = lower value",1.02 (inactive)
